Pf growth 48h = inhibits P. falciparum growth in the first generation, 48 h; P. falciparum luciferase growth in erythrocytes, 48 h; Potency, µM (series often up to 28.7 µM), for the others: top-dose activity change, negative = inhibition, hits mostly inhibitors; hit rate 5.9% among 310,000; further: potency means the concentration at half of the fitted maximal effect; on the % scale 0 is the no-effect control and ±100 the full control effect
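Erythrocytes infected with P. falciparum carrying an integrated firefly luciferase reporter (2% hematocrit, 0.1% parasitemia final) were exposed to compounds in RPMI 1640 with 0.5% Albumax at 37 C, 5% CO2. Growth inhibition was scored as reduced luminescence.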
Pf growth 96h = P. falciparum growth inhibition at 96 hours | P. falciparum luciferase reporter growth, 96 h | hit rate 6.9% among 320,000 | Potency, µM (highest dose often 28.7 µM), for inactives: at the highest dose activity change, negative = inhibition, most hits filed as inhibitors; further: potency means the concentration at half of the fitted maximal effect; on the % scale 0 is the no-effect control and ±100 the full control effect
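Plates of compound plus infected erythrocytes (2% hematocrit, 0.05% parasitemia final) incubate 96 hours, 37 C, 5% CO2. Detection reagent added; reduced luminescence from the parasites' luciferase reporter flags inhibition.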
Cycloheximide cs = counter-screen for Shiga toxin inhibitors: cycloheximide protein synthesis inhibition | max response, % | AID 2314 | cell reporter, cycloheximide protein synthesis inhibition counterscreen | hit rate 12% among 300,000; in the data active means max response mostly above about 13%, no sharp cut-off; inactive means mostly below about 14%; further: read at 38.3 µM for the half of the compounds with a filed dose; 0% is about no effect
Shiga toxin inh = blocks Shiga toxin action in Vero cells; Vero cells, Shiga toxin protein synthesis inhibition reporter; inhibition, % at 38.7 µM; hit rate 9.2% among 290,000; in the data active means inhibition mostly above about 28%, no sharp cut-off; inactive means mostly below about 43%; further: 0% is about no effect
NS1 function inh = inhibitors of influenza NS1 protein function; Potency, µM (highest dose often 46.1 µM), for inactives: at the highest dose activity, positive = more growth; AID 2326; hit rate 0.4% among 270,000; calls by dose curve; further: potency means the concentration at half of the fitted maximal effect; actives are rising curves; nearly all actives have a fitted effect of over 50% in size
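Growth recovery, yeast-based: influenza A NS1 expressed in S. cerevisiae causes slow growth, and suppressors are detected by OD600. The parent strain without NS1 is used as positive control.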
Active calls of the source: *; [ ] = another dose, or the depositor's remark. Hits are enriched below; roughly 21% of the tested compounds scored in any of these assays. Unless noted, the call rests on the fitted dose curve; in most records, active means well fitted inhibition curve with a large enough effect; inconclusive means small, poorly fitted or top-dose-only effect, or another doubt; inactive means no such curve, though single readings can be large or run the other way.

How did Cc1cc2nccc(-c3ccc(Cl)c([N+](=O)[O-])c3)n2n1 do in these assays?
Pf growth 48h: inactive; Pf growth 96h: 37%; Cycloheximide cs: -3; Shiga toxin inh: 17

Results for O=C(COc1ccccc1)Nc1cccc(-c2ccc(N3CCOCC3)nn2)c1 ?
Pf growth 48h: -15%; Pf growth 96h: -10%

How did O=C(NCC1CCCO1)C1CC(c2ccc(Cl)c(Cl)c2)=NO1 (configuration not stated) do in these assays?
Pf growth 48h: 22%; Pf growth 96h: -24%; Cycloheximide cs: 8; Shiga toxin inh: -2; NS1 function inh: -13%

What do the screens show for `CN1CCC(=C2c3ccccc3CCc3sccc32)CC1`?
Pf growth 48h: 15µM*; Pf growth 96h: -29%; Cycloheximide cs: -4; Shiga toxin inh: -17

How did COc1ccc(-n2c(C)cc(C(=O)Cn3c(NCCO)nc4ccccc43)c2C)cc1 do in these assays?
Pf growth 48h: 0%; Pf growth 96h: 10µM*; Cycloheximide cs: -2; Shiga toxin inh: -9; NS1 function inh: -3%

Results for Cc1ncsc1C(=O)N1N=C2/C(=C/c3ccc(N4CCOCC4)cc3)CCCC2C1c1ccc(N2CCOCC2)cc1 (configuration not stated) ?
Pf growth 48h: inconclusive; Pf growth 96h: 5.2µM*; Cycloheximide cs: 34; Shiga toxin inh: 3; NS1 function inh: 8%

What do the screens show for `Cc1cccc(NC(=O)C2c3ccccc3C(=O)N3CCc4ccccc4C23)n1` (configuration not stated)?
Pf growth 48h: inconclusive; Pf growth 96h: 0%; Cycloheximide cs: 13; Shiga toxin inh: 2; NS1 function inh: -17%

How did COC(=O)c1ccccc1NC(=O)CSc1nccn1C do in these assays?
Pf growth 48h: 47%; Pf growth 96h: -10%; Cycloheximide cs: 14; Shiga toxin inh: -14; NS1 function inh: 3%

How did NC(=O)C1(N2CCCCC2)CCN(CC(=O)Nc2cc(Cl)ccc2Cl)CC1 do in these assays?
Pf growth 48h: 12µM*; Pf growth 96h: 18%; Cycloheximide cs: -4; Shiga toxin inh: 2; NS1 function inh: -5%

How did COc1ccc(CCN2CC(C(=O)Nc3ccc(S(C)(=O)=O)cc3)CC2=O)cc1OC (configuration not stated) do in these assays?
Pf growth 48h: -13%; Pf growth 96h: inconclusive

What do the screens show for `Cc1cc2nc(-c3ccc(=O)[nH]c3)n(Cc3ccccc3)c2cc1C`?
Pf growth 48h: inconclusive; Pf growth 96h: inconclusive; Cycloheximide cs: 5; Shiga toxin inh: 25; NS1 function inh: -3%

What do the screens show for `CCc1nc2nc(C)c(NS(=O)(=O)c3ccc(C)c(C)c3)c(=O)n2[nH]1`?
Pf growth 48h: -2%; Pf growth 96h: -20%; Cycloheximide cs: -1; Shiga toxin inh: -9; NS1 function inh: 0%

Results for CCOc1ccc(C(=O)Nc2cc(C)ccn2)cc1 ?
Pf growth 48h: 145%; Pf growth 96h: 2%; Cycloheximide cs: 3; Shiga toxin inh: -5

How did COc1ccc(OC)c(CNC(=O)C2CCN(S(=O)(=O)N3CCC(C)CC3)CC2)c1 do in these assays?
Pf growth 48h: 1%; Pf growth 96h: 12µM*; Cycloheximide cs: -1; Shiga toxin inh: 3; NS1 function inh: -10%

Results for COC(=O)c1c(-c2cccc3ccccc23)csc1NC(=O)Cc1ccc(OC)c(OC)c1 ?
Pf growth 96h: 2.6µM*; Cycloheximide cs: -3; Shiga toxin inh: -6; NS1 function inh: 3%

What do the screens show for `COc1cc(C2NCc3ccccc3-n3cccc32)ccc1O` (configuration not stated)?
Pf growth 48h: 2.6µM*; Pf growth 96h: inconclusive; Cycloheximide cs: -1; Shiga toxin inh: -5; NS1 function inh: inconclusive

What do the screens show for `CCOC(=O)CSCC(=O)Nc1c(C(=O)C2CC2)oc2ccccc12`?
Pf growth 48h: -11%; Pf growth 96h: 5.9µM*; Cycloheximide cs: -3; Shiga toxin inh: 10; NS1 function inh: -4%

Results for COC(=O)Cn1cc(/C=N/NC(=O)COc2cccc3cccnc23)c2ccccc21 ?
Pf growth 48h: -5%; Pf growth 96h: 3%; Cycloheximide cs: 2; Shiga toxin inh: -3; NS1 function inh: 1%

Results for CC(C(=O)NCCCc1ccccc1)n1cccc1C(=O)c1ccccc1 (configuration not stated) ?
Pf growth 48h: -18%; Pf growth 96h: 39%; Cycloheximide cs: 8; Shiga toxin inh: 7; NS1 function inh: -36%

What do the screens show for `CC(C)C(=O)Nc1ccc(-c2csc(-c3ccccc3)n2)cc1`?
Pf growth 48h: 49%; Pf growth 96h: 126%; Cycloheximide cs: 61*; Shiga toxin inh: 81*; NS1 function inh: 5%

How did c1ccc(CN2OCC3Cn4c(nc5ccccc54)C32)cc1 (configuration not stated) do in these assays?
Pf growth 48h: 43%; Pf growth 96h: 58%; Cycloheximide cs: -3; Shiga toxin inh: -4; NS1 function inh: 0%

Results for Cn1c(SCC(=O)NCc2cccs2)nnc1-c1ccc(S(=O)(=O)N2CCCC2)cc1 ?
Pf growth 48h: inconclusive; Pf growth 96h: 8.3µM*; Cycloheximide cs: -5; Shiga toxin inh: 9; NS1 function inh: 0%

How did CC1(C)OC2OC(C(=O)N/N=C/c3cc(Br)ccc3O)C3OC(C)(C)OC3C2O1 (configuration not stated) do in these assays?
Pf growth 48h: -13%; Pf growth 96h: 8%; Cycloheximide cs: -2; Shiga toxin inh: -7; NS1 function inh: -7%

What do the screens show for `CCc1nn(CC(=O)Nc2ccc(Br)c(C)c2)c(=N)s1`?
Pf growth 48h: 21%; Pf growth 96h: 54%[5.75 µM]; Cycloheximide cs: 4; Shiga toxin inh: 26; NS1 function inh: 9%

Results for O=C1NC(c2ccccc2)Nc2c1sc(=S)n2-c1ccccc1 (configuration not stated) ?
Pf growth 48h: 7%; Pf growth 96h: -42%; Cycloheximide cs: 8; Shiga toxin inh: -10

What do the screens show for `CCN(CC)S(=O)(=O)c1ccc(C)c(NC(=O)CNc2cccc(S(=O)(=O)N3CCCC3)c2)c1`?
Pf growth 48h: 12µM*; Pf growth 96h: -17%

Results for C=CCc1cc(Cl)ccc1OCCn1ccnc1 ?
Pf growth 48h: 0%; Pf growth 96h: inconclusive; Cycloheximide cs: -2; Shiga toxin inh: -11; NS1 function inh: inconclusive

What do the screens show for `O=C(N[C@@H](Cc1c[nH]c2ccccc12)C(=O)O)C1CCN(S(=O)(=O)c2cccs2)CC1`?
Pf growth 48h: 7%; Pf growth 96h: 22%; Cycloheximide cs: -2; Shiga toxin inh: 15; NS1 function inh: 2%

What do the screens show for `O=C(c1ccco1)N1CCn2c1nc1ccccc12`?
Pf growth 48h: 57%; Pf growth 96h: 14%; Cycloheximide cs: 29*; Shiga toxin inh: 53*; NS1 function inh: -13%

Results for CC(=O)c1cc2c(cc1NS(=O)(=O)c1ccccc1F)OCO2 ?
Pf growth 48h: inconclusive; Pf growth 96h: -13%; Cycloheximide cs: -4; Shiga toxin inh: -7; NS1 function inh: 5%

How did COc1cccc(C(=O)COC(=O)c2ccc(NC(C)=O)cc2)c1 do in these assays?
Pf growth 48h: 57%; Pf growth 96h: 41%; Cycloheximide cs: 16*; Shiga toxin inh: 13; NS1 function inh: -6%

Results for O=C1C2CCCN2C(c2ccncc2)N1c1ccc(Cl)c(Cl)c1 (configuration not stated) ?
Pf growth 48h: 13µM*; Pf growth 96h: 0.83µM*; Cycloheximide cs: -2; Shiga toxin inh: -13; NS1 function inh: -2%

How did CCOc1ccc(/C=N/n2cc(-c3ccccc3)[nH]c2=S)cc1 do in these assays?
Pf growth 48h: inconclusive; Pf growth 96h: inconclusive; Cycloheximide cs: 19*; Shiga toxin inh: 28; NS1 function inh: -6%

Assay outcomes (PubChem BioAssay)
